Source: PubChem BioAssay
A selection: hits, their analogues and other compounds. The true share with any hit is near 2.9%.
SNCA viab count – reduces viability of HEK-293 SNCA reporter cells. Potency, µM (top dose mostly 57.1 µM), usual class: cytotoxic. HEK-293-SNCA-luc viability, GF-AFC fluorescence, 24 h. 150,000 compounds, 0.12% hits; also: nearly all actives have a fitted effect of over 30% in size
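HEK-293-SNCA-luc cells (1500/well) plated 24 h, then exposed 24 h to a dilution series; GF-AFC added 30 min at 37C, fluorescence 405/540 nm; normalised to medium-only and DMSO wells, Hill fit.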
IP6K1 inhibitor – blocks human inositol hexakisphosphate kinase 1; Q92551; IP6K1 kinase, ADP-Glo luminescence, 2 h; hits give low values; 140,000 compounds, 0.81% hits; activity change, % (series mostly up to about 58 µM); in the data active = activity change below about -25%
Target sequence (Q92551 whole entry, looked up): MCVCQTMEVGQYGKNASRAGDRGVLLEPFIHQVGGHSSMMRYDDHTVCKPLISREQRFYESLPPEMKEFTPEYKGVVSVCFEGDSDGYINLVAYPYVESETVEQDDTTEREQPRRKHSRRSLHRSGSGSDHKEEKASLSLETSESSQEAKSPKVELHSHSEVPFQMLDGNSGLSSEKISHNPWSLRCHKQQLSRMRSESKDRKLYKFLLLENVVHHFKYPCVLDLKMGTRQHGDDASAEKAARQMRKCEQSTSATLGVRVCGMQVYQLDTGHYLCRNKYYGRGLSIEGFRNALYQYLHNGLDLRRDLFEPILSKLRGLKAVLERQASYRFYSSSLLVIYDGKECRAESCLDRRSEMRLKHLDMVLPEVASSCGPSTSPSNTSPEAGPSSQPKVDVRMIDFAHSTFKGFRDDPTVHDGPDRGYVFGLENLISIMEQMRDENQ
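ADP-Glo luminescence measures ADP made by human IP6K1 during a 2 h RT reaction with ATP/IP6 (mix at 1.3 mM/130 uM); top library doses 57.5 and 19.1 uM final.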
KDM5B inhibitor – inhibitors of human KDM5B histone demethylase; Potency, µM (highest dose often 57.7 µM), usual class: inhibitors; 220,000 compounds, 2.6% hits; KDM5B demethylase, FDH-coupled NADH fluorescence (FDH is formaldehyde dehydrogenase); also: nearly all actives have a fitted effect of over 70% in size
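qHTS format, multiple compound concentrations. Buffer 50 mM HEPES pH 7.5/0.01% Tween-20; 200 nM KDM5BΔAP final; 10 min compound preincubation; substrate-mix levels 12.5 µM peptide, 25 µM α-KG, 0.25 mM NAD⁺; 30 min RT; ΔRFU.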
SNCA expr inhib – inhibitors of alpha-synuclein (SNCA) gene expression; HEK-293 SNCA-luciferase knock-in, luminescence, 24 h; Potency, µM (series often up to 57.2 µM), usual class: inhibitors; 140,000 compounds, 0.17% hits; also: nearly all actives have a fitted effect of over 45% in size
A number is an active result; – = inactive; ? = inconclusive; · = not tested or not shown; ! = repeats disagree. Unless noted, calls follow the shape of the dose curve; as a rule, active = well fitted curve in the direction sought with a large enough effect; inconclusive = small, poorly fitted or top-dose-only effect, or another doubt; inactive = no such curve, though single readings can be large; an effect the other way counts as inactive or inconclusive.

SMILES | SNCA viab count | IP6K1 inhibitor | KDM5B inhibitor | SNCA expr inhib
Cc1cccc(C)c1-n1c(=O)c2cnc(Nc3ccc(N4CCN(C)CC4)cc3)nc2n2c3ccccc3nc12 | ? | – | · | ·
N#Cc1cccc(CN[C@H]2CO[C@H]3[C@@H]2OC[C@@H]3n2cc(-c3ccccn3)nn2)c1 | – | – | – | –
Cc1ccc(CN2CCCn3nc(C)c(-c4ccccc4-c4ccccc4)c32)o1 | – | – | 35µM | ?
O=C(O)CCC(=O)N[C@H]1CCN2C(=O)c3cc(-c4cccc(C(F)(F)F)c4)ccc3NC(=O)[C@H]12 | – | – | – | –
CN(Cc1ccc(N2CCCCC2)cc1)C(=O)CCC[C@H]1NC[C@@H]2C[C@H]1CN(Cc1ccccc1)C2 | 22.4µM | – | ? | ?
Fc1ccc(CN2CCNc3cnc(-c4ccccc4)cc3C2)cc1F | ? | – | 35µM | ?
O=C1CC(c2ccccc2)N(C(=O)CNC(=O)c2ccccn2)CCCCCN1 (centres undefined) | – | – | 28.2µM | –
N[C@@H](Cc1cc(I)c(Oc2ccc(O)c(I)c2)c(I)c1)C(=O)O | – | -34 | · | ·
O=C(NCc1nnc2ccc(-c3ccc(Cl)cc3)nn12)c1ccc(Cl)s1 | – | – | 5.01µM | –
O=C(NC1CC1)c1ccc2ccnn2c1 | – | – | 32µM | –
COCCNC[C@@H]1C=C(C)[C@H](Cc2nnc(-c3ccc(OC)cc3)o2)C[C@H]1C(C)C | 31.6µM | – | – | ?
Cn1ccc(NC(=O)c2ccc3c(c2)C2(CCN(CC4CC4)C2)CN3Cc2ccccc2)n1 (centres undefined) | – | – | ? | –
COCCN1CCOc2nc(-c3cc4ccccc4o3)ncc2C1=O | – | – | ? | 8.91µM
CCOC(=O)c1nc(N(Cc2ccccc2)C(C)C)c2ccccc2n1 | · | · | – | ·
Cn1nc(C(=O)N2CC[C@@](C)(O)[C@@H](O)C2)cc1-c1cccs1 | – | – | – | –
Cc1cc(C)cc(NC(=O)C2CCCCC2)c1 | · | · | – | ·
Cc1cccc2sc(N3CCN(C(=O)c4ccco4)CC3)nc12 | – | – | – | –
COc1cc(/C=C(/C#N)C(=O)c2c(Cl)cccc2Cl)cc(OC)c1 | · | · | – | ·
CC(=O)c1c(C)nn(CC(=O)N2CCN3C(=O)CN(C)C(=O)C3C2)c1C (centres undefined) | – | – | – | –
COc1ccc(CCNC(=O)C2CCCN(c3nc(C)nc4onc(C)c34)C2)cc1OC (centres undefined) | · | · | – | ·
Cc1cc(C)cc(Nc2nc3ccccc3nc2NS(=O)(=O)c2cccs2)c1 | · | · | – | ·
Cn1ccc(C(=O)N[C@@H]2COCC[C@@H]2OCc2cscn2)cc1=O | – | – | 28µM | –
CCN(CC)C(=O)C(C)[C@@H]1CC[C@@]2(C)CC[C@H](NC(=O)c3cccc(F)c3)[C@@H](C)[C@@H]2[C@H]1O (some centres undefined) | – | – | – | –
CN(C)c1ccc(CN2CCNc3cc(Nc4ccccc4)ncc3C2)cc1 | ? | – | 40µM | –
N#Cc1ccc2nc([C@H]3CCN(Cc4ccccn4)C3)[nH]c2c1 | – | – | 35.5µM | –
SMILES | SNCA viab count | IP6K1 inhibitor | KDM5B inhibitor | SNCA expr inhib
N[C@@H](Cc1cc(I)c(Oc2cc(I)c(O)c(I)c2)c(I)c1)C(=O)O | – | – | · | –
CCCOc1ccc(C(=O)N2C[C@H](c3cccc(OC)c3)[C@@H](N)C2)cc1Cl | – | – | – | –
Cc1ccc(C(=O)N2CCCn3cc(-c4cccc(C#N)c4)nc32)cn1 | – | – | 28.2µM | –
CC1=C(C(=O)Nc2cccc(C(F)(F)F)c2)C(c2ccccc2)n2ncnc2N1 (centres undefined) | – | – | – | –
COCCNC(=O)c1nc(-c2ccccc2OC)c2cnccn12 | – | – | 31.6µM | –
Cc1cc(-n2c(C)cc(-c3csc(CC(=O)Nc4ccccc4C)n3)c2C)no1 | · | · | – | ·
Cn1ccnc1-c1ccc(N2CC[C@@]3(O)CCN(S(C)(=O)=O)C[C@H]3C2)nn1 | – | – | 31.6µM | –
CCS(=O)(=O)N1CCCc2cc(C(=O)Nc3cc(C)ccc3C)ccc21 | · | · | – | ·
CCCCc1cc(C[C@H]2CNCC[C@H]2CC(=O)NCc2ccccc2)no1 | – | – | – | ?
Cc1ncc(CO)c(CN2CCCC3(Cc4ccccc4CNC3=O)C2)c1O (centres undefined) | – | – | 79µM | –
C=CCO[C@@H]1CCN2C(=O)c3cc(-c4ccc(OC)cc4)ccc3NC(=O)[C@H]12 | – | – | 35.5µM | –
O=C(c1nnn2c1COC(c1ccccc1)C2)N1CCN(C(=O)c2cccc3[nH]ccc23)CC1 (centres undefined) | – | – | 28.2µM | –
Cn1c(=O)c2ccnn2c2ccc(C(=O)NCC3CCN(Cc4ccccc4F)CC3)cc21 | – | – | 32µM | –
O=C(NCc1ccnc(-n2cccn2)c1)c1ccc(NC(=O)c2ccccn2)cc1 | · | · | – | ·
CC1(C(=O)NCc2cnccn2)CCc2cnc(NCc3ccccc3)nc21 (centres undefined) | – | – | ? | ?
CC(=O)Nc1ccc(S(=O)(=O)N[C@H]2CO[C@H]3[C@@H]2OC[C@@H]3Nc2nccc(-c3cccs3)n2)cc1 | – | – | 25.1µM | –
Cc1occc1-c1nc2ncccc2[nH]1 | – | – | 31.6µM | –
Cc1nn2c(c1-c1ccccc1Oc1ccccc1)N(Cc1ccc(C(=O)O)cc1)CCC2 | ? | – | 35.5µM | ?
CN(CCO)c1ccc(-c2nc(CCCc3ccccc3)no2)cn1 | – | – | ? | –
O=C(N[C@@H]1CN(C(=O)Nc2ccc(F)cc2)CCC[C@H]1O)c1ccc(OCCN2CCCC2)cc1 | – | – | 28.2µM | –
CC(=O)Nc1cccc(-c2nc(-c3c(C)noc3C)cc3cc(CO)oc23)c1 | – | – | 40µM | –
O=C(NCc1cccnc1)c1ccc2c(c1)n(Cc1ccccc1)c(=O)c1ccnn12 | – | – | 28µM | –
Cc1cccc(OCC(=O)N2CCC3(CC2)CN(c2ncccn2)CC3CO)c1 (centres undefined) | – | – | 20µM | –
Cc1ccccc1CN1CCC2(CC1)Cc1ccccc1CNC2=O | – | – | – | –
c1ccc(-c2nc3ncccc3[nH]2)cc1 | – | – | 31.6µM! | –
SMILES | SNCA viab count | IP6K1 inhibitor | KDM5B inhibitor | SNCA expr inhib
O=C(NCc1cccs1)[C@@H]1C[C@@H](O)[C@H](O)[C@@H]2NC(=S)N(c3ccc(OC(F)(F)F)cc3)[C@@H]21 | – | – | – | –
Cc1ccc(-c2cc(C(=O)NCc3c(C)cc(C)[nH]c3=O)c3c(c2)N(C)CCO3)cc1 | – | – | ? | –
Cc1ccc(CNC(=O)c2nc(S(=O)(=O)Cc3ccc(C)cc3)ncc2Cl)cc1 | – | – | – | –
N#Cc1cccc(-c2cn3c(n2)N(C(=O)c2cccc(F)c2)CCC3)c1 | – | – | 22.4µM | –
O=c1cc(N2CCOCC2)oc2c(-c3ccncc3)nccc12 | – | – | 35µM | –
CN1C(=O)CCC2(CNC(=O)c3ccoc3)CCC=C12 (centres undefined) | – | – | – | ?
O=C(CN1C(=O)NC2(CCS(=O)(=O)CC2)C1=O)Nc1cccc(C(F)(F)F)c1 | – | – | – | –
CC(=O)N1Cc2ccccc2CC2(CCCN2CC2CCCC2)C1 (centres undefined) | – | – | ? | –
